Compound activity as filed in PubChem.
Most compounds without a hit are left out; they make up all but 6.9% or so of the library.
ASM inhibitor – inhibitors of human secretory acid sphingomyelinase; Potency, µM (series often up to 57.5 µM), inactives show top-dose activity change, negative = inhibition, actives largely listed as inhibitors; P17405; AID 504937; placental ASM, HMU-PC fluorogenic substrate, 60 min; 0.006% of 340,000 active; note: potency is the fitted concentration of half-maximal effect
Target sequence (P17405 47-631 limits assumed): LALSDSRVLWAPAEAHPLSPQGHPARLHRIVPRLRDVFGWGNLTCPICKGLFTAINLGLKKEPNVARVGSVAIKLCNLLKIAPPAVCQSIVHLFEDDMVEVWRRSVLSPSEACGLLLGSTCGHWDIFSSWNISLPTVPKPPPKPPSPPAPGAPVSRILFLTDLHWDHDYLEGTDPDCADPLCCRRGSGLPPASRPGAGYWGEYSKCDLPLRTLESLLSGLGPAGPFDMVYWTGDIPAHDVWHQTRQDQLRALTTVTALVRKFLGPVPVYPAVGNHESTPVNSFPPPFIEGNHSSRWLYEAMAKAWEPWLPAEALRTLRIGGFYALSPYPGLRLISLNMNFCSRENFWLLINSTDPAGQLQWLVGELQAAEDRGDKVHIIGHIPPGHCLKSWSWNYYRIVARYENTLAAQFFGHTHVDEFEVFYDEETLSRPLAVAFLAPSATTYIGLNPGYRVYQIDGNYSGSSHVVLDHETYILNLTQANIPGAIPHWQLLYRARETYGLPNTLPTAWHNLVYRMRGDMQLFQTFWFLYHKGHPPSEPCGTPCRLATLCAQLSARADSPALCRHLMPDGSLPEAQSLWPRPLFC
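HMU-PC0 cleavage (9 uM final) by human placental ASM, 60 min at 37 °C following 10 min compound exposure at RT; stopped at pH 10, fluorescence Ex 386/Em 447 nm.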
SW480 rerep – DNA re-replication induction in SW480 cells; SW480 DNA re-replication, Hoechst DNA content imaging, 48 h; Potency, µM (titrated, usually from 46.1 µM), for inactives: top-dose re-replication activation, most hits filed as activators; 1.8% of 340,000 active; AID 624297; note: potency is the fitted concentration of half-maximal effect; % of control where 0% means no effect; nearly all actives have a fitted effect of over 55% in size
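DNA re-replication was detected as more nuclei of elevated Hoechst intensity after 48 hr exposure to compound (23 nL pinned per well of 250 cells).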
KB-3-1 cytotox – kills parental KB-3-1 adenocarcinoma cells; KB-3-1 viability, CellTiter-Glo ATP luminescence, 72 h; 1.4% of 400,000 active; Potency, µM (highest dose often 46.1 µM), hits mostly cytotoxic; note: potency is the fitted concentration of half-maximal effect; % is set by controls: 0 for no effect and ±100 for the full control effect; nearly all actives have a fitted effect of over 60% in size
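Screening of KB-3-1 cells (DMEM, 10% FBS, phenol-red free) ran from lowest to highest compound concentration; after 72 h at 37 °C viability was read luminescently and curves fitted.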
Giardia killer – kills Giardia lamblia; activity change, % at 7.66 µM, hits read low; Giardia lamblia trophozoite viability; 0.15% of 340,000 active; in the data active = activity change below about -80%; inconclusive = between about -30% and that limit;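 note: parasites exposed to compound for two days anaerobically before the ATP read; % is set by controls: 0 for no effect and ±100 for the full control effect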
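Trophozoites 100 cells/well + cpd; 48 hrs, 37 deg C, anaerobic. ATPLite 1-Step added, 15-30 min RT, luminescence read (ATP-based viability).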
KB-V1 cytotox – KB-V1 MDR subline cytotoxicity | AID 1347076 | 3.4% of 400,000 active | Potency, µM (doses to about 46.1 µM), hits mostly cytotoxic | KB-V1 MDR cells viability, CellTiter-Glo, 72 h; note: potency is the fitted concentration of half-maximal effect; % is set by controls: 0 for no effect and ±100 for the full control effect; nearly all actives have a fitted effect of over 60% in size
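Luminescent ATP read-out (CellTiter-Glo, 10 min) measures survival of drug-selected KB-V1 MDR cells after 72 h, 37 degrees C compound exposure. Medium: phenol-red-free DMEM, 10% FBS. Values from fitted concentration-response curves.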
MCF10A rerep – DNA re-replication induction in MCF 10a cells | MCF 10A DNA re-replication, Hoechst nuclear intensity, 48 h | Potency, µM (titrated, usually from 46.1 µM), for inactives: at the highest dose activity, positive = re-replication, usual class: activators | 2.9% of 350,000 active | AID 624296; note: potency is the fitted concentration of half-maximal effect; % of control where 0% means no effect; nearly all actives have a fitted effect of over 50% in size
* hit, by the source's call; i = inactive; ? = inconclusive; . = no result shown; ! = repeats disagree; [ ] = dose if it differs, or a comment. Unless noted, calls come from the whole dose curve; as a rule, active = well fitted curve in the direction sought with a large enough effect; inconclusive = small, poorly fitted or top-dose-only effect, or another doubt; inactive = no such curve, though single readings can be large; an effect the other way counts as inactive or inconclusive.

SMILES	ASM inhibitor	SW480 rerep	KB-3-1 cytotox	Giardia killer	KB-V1 cytotox	MCF10A rerep
Cc1cccc(OCC(=O)Nc2ccccc2C(=O)OCc2cc(=O)n3ccsc3n2)c1	.	.	i	.	i	.
COc1cccc2cc(C(=O)C3=C(O)C(=O)N(CCN(C)C)C3c3ccc(F)cc3)oc12 (configuration not stated)	-2%	8.2µM*	i	-9	i	5.8µM*
Cn1c(SCC(=O)c2ccc3c(c2)NC(=O)CO3)nc2ccccc21	-2%	-4%	i	13	?	-3%
CN(C)/C=C(\C#N)S(=O)(=O)C(C)(C)C	-2%	18%	i	8	i	5.2µM*
CCc1nn2c(=O)cc(COC(=O)c3ccc(SC)cc3OC)nc2s1	0%	-6%	i	3	10µM*	-6%
Cc1ccn(-c2ccc([N+](=O)[O-])cc2)n1	4%	21µM*	i	15	i	-183%[0.0737 µM]
O=C(COc1ccc([N+](=O)[O-])cc1Cl)NCCc1ccccc1	4%	18%	i	-4	21µM*	-4%
COC(=O)c1[nH]c2ccc(C)cc2c1NC(=O)c1ccccc1[N+](=O)[O-]	0%	-5%	i	-12	16µM*	?
COc1c(O[C@H]2O[C@@H](CO)[C@@H](O)[C@@H](O)[C@@H]2O)cc2c(c1OC)-c1ccc(SC)c(=O)cc1[C@H](NC(C)=O)CC2	.	0%[20.6 µM]	.	.	.	0%[20.6 µM]
CCOC(=O)C1=C(Nc2ccccc2)CC(C)(O)C(C(=O)OCC)C1c1ccccc1 (configuration not stated)	-1%	0%	i	4	?	4%
Cc1ccnc(NS(=O)(=O)c2cccc([N+](=O)[O-])c2)c1	-8%	-7%	i	-22	i	19%
Cc1cccc(C)c1NC(=O)CN	1%	18µM*	i	2	?	-8%
O=C(NC1CCCCC1)c1ccc(-n2cnnn2)cc1	1%	-10%	i	54	i	10%
O=C(OCc1nnc(-c2ccccc2)o1)C1CCN(C(=O)c2ccc(Cl)cc2)CC1	-3%	?	i	-4	i	-1%
Cc1cc(Cl)c(S(=O)(=O)N2CCSCC2)cc1OCC(=O)NC1CCCCC1	1%	?	?	-16	3.7µM*	?
CSc1ccc(CN(C)C(=O)C(Cc2ccccc2)NC(=O)c2ccccc2)cc1 (configuration not stated)	-5%	13%	i	21	?	11%
Cc1nnc(SCc2ccc(Cl)cc2)c2cc3occc3n12	.	.	i	.	i	.
Cc1noc(/C=C/c2nn(C)cc2Cl)c1[N+](=O)[O-]	3%	?	?	-12	?	21µM*
Nc1[nH]c(C(=O)c2ccccc2)c(-c2ccc([N+](=O)[O-])cc2)c1C(=O)NCCc1c[nH]c2ccccc12	.	.	?	.	23µM*	.
Cc1cncc(C(=O)O)[n+]1[O-]	.	10%	.	.	.	-7%
CCCCC(=O)N(C)c1c(C)nc2ccc(C(=O)NCc3ccccc3OC)cn12	.	.	i	.	i	.
COc1ccc2c(c1)c(C(=O)CN(C)C)c(C)n2C	.	.	?	.	i	.
CCOP(=O)(OCC)c1nc(-c2cccc3ccccc23)oc1NCc1ccc(OC)cc1	i	18µM*	i	17	i	?
Cc1cccn2c(=O)c3cc(C(=O)NC4CCCC4)c(=N)n(CC4CCCO4)c3nc12 (configuration not stated)	i	?	?	6	?	9.2µM*
O=C1c2ccccc2C(=O)N1c1ccccn1	.	.	i	13	i	.
SMILES	ASM inhibitor	SW480 rerep	KB-3-1 cytotox	Giardia killer	KB-V1 cytotox	MCF10A rerep
COc1ccc(Cl)cc1NC(=O)CC1S/C(=N/N=C2CCCCCC2)NC1=O (configuration not stated)	-14%	-7%	i	2	i	-4%
N#C/C(=C\c1ccncc1)c1nc2ccccc2o1	38%	-43%	i	6	i	15µM*
C[C@H](NC(=O)c1nc[nH]c1C(=O)NC(c1ccccc1)c1ccccc1)C(=O)OC(C)(C)C	-7%	-14%	?	30	8.2µM*	23%
Cc1cccc(-c2noc(-c3ccc(N4CCCC4)c([N+](=O)[O-])c3)n2)c1	.	.	i	.	i	.
CCC(C)Nc1nc(-c2cccc(OC)c2O)nc2ccccc12 (configuration not stated)	?	10%	?	-14	?	?
CC(=O)[C@@]1(O)C(C)CC2C3C=C(C)C4=Cc5c(cnn5-c5ccccc5)C[C@]4(C)C3C(O)C[C@@]21C (some centres not stated)	-22%	8.2µM*	?	17	?	15µM*
CN(C(=O)c1cccc(NC(=O)Cc2cccc(NC(=O)C3CCN(C(=O)C4CCCCC4)CC3)c2)c1)C1CCC1	0%	4%	i	12	i	1.2µM*
COc1ccc(N2CCN(C(=O)c3ccc(C)c(NC(=O)c4nsc5ccccc45)c3)CC2)cc1	.	.	i	.	i	.
CCN(CC)c1ccc2c(Cl)c(Br)c(=O)oc2c1	271%	?	?	-6	?	?
Cc1ccccc1C(=O)Nc1sc2c(c1C(=O)N1CCC(C)CC1)CCC(C)C2 (configuration not stated)	.	.	i	.	i	.
Cc1nc(Nc2ncc(C(=O)Nc3c(C)cccc3Cl)s2)cc(N2CCN(CCO)CC2)n1	.	17µM*	?	.	i	19µM*
Cc1c(Cl)cccc1NC(=O)Nc1nnc(N2CCCCCC2)s1	.	.	i	.	i	.
COc1ccc(-c2nnc(-c3ccccc3O)o2)cc1	26%	10%	i	-18	i	6%
O=C1CCCC2=C1C(c1ccsc1)CC(=O)N2c1nnc(SCc2ccccc2)s1 (configuration not stated)	-4%	-3%	i	12	i	-2%
COCCNC(=S)N/N=C(\C)c1ccc(OC)cc1	0%	-4%	i	0	i	4%
Cn1nccc1NC(=O)CSCC(=O)O	7%	-54%	i	-11	i	8.2µM*
Oc1ccc(Cl)cc1C1=NNC(c2ccc(Cl)cc2)C1 (configuration not stated)	0%	?	23µM*	-23	?	18µM*
